For orientation: inhibition means the change of the read-out against control, counted positive when it falls.

Among all 360,000 compounds or so, about 2,700 (0.75%) were called active. What follows is part of a selection rich in actives, with near analogues and random picks from the rest. A number with no mark means an inactive call. Rule as the data show it: active = inhibition above about 4.5%; inactive = the rest.

The results in this text go back to PubChem BioAssay AID651718 (The Scripps Research Institute Molecular Screening Center, 2012).

The test system of this experiment is Methionine sulfoxide reductase A (Bos taurus). Kind of experiment: inhibition of methionine sulfoxide reductase A – biochemical, absorbance, bovine, HTS, primary screen (AID 651718).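 Also: 0% = vehicle wells with enzyme and 100% = reference inhibitor wells.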 Particulars: purified bovine MsrA, absorbance read-out; at 15.5 µM; hits give high values.
As for `COc1ccc(C2=NS(=O)(=O)N(C)C(C(=O)NC(C)c3ccccc3)=C2)cc1` (stereo not given), the inhibition is 4.29%.
As for `CCCCNC(=O)C(C)N(CCN(C)C)C(=O)CCCCCN1C(=O)NC(c2ccc(Cl)cc2)C(C(=O)OCc2ccccc2)=C1C` (stereo not given), the inhibition was 1.77%.
`Nc1[nH]c(C(=O)c2ccc(Br)cc2)c(-c2ccc3c(c2)OCO3)c1C(=O)NCCc1c[nH]c2ccccc12`: the inhibition is 1.06%.
For the compound `COc1ccc(S(=O)(=O)c2c[nH]c(=S)[nH]c2=O)cc1Cl`, the inhibition was 5.55% (active).
Next, `O=C(NCC(c1ccco1)N1CCc2ccccc21)c1cccc(F)c1` (stereo not given): -0.1%; `O=C(N/N=C/c1ccc(O)c(O)c1)C1c2ccccc2Oc2ccccc21`: 0.85%.
In the case of `NS(=O)(=O)c1ccc2nc(NC(=O)CS(=O)(=O)c3ccc(F)cc3)sc2c1`, the inhibition was 0.94%.
As to `O=C(CNC(=O)c1cccs1)N/N=C/c1cccc(Br)c1`, the inhibition is 0.52%.
For `CSc1ccc(Oc2cccc3c2S(=O)(=O)N([C@H](C)c2ccccc2)C[C@@H](COCc2ccccc2)O3)cc1C`, the inhibition was 0.09%.
With `Clc1cccc(-c2nc3nc4ccccc4nc3n2Cc2ccco2)c1` the figure was 4.87% (active); with `Cc1ccc(Nc2cc(C)nc3c(C)ccc([N+](=O)[O-])c23)cc1`, -0.67%.
For `Cc1ccccc1N/N=C/c1ccc(N2CCOCC2)cc1`, the inhibition was 1.63%.
For `NC(=O)C1(Nc2ccc([N+](=O)[O-])cc2)CCCC1`, the inhibition is 1.4%.
As to `O=C(Nc1ccc(C(=O)O)cc1)/C(=C/c1ccc([N+](=O)[O-])cc1)NC(=O)c1ccccc1`, the inhibition is 5.97% (active).
With `CCOc1ccc2[nH]c(C(=O)N/N=C/c3cccc(OC)c3OC)cc2c1`, the inhibition is 5.19% (active).
With `Cc1ccc(C(=O)N/C(=C/C=C/c2ccccc2)C(=O)NCc2ccco2)cc1` the figure was 3.44%; with `O=C(CSc1nnc(-c2cccnc2)n1Cc1ccco1)c1ccc(Cl)c(Cl)c1`, -1.02%; with `CCN(CC)C(=O)c1sc(NC(=O)c2ccco2)c(C#N)c1C`, 4.94% (active).
On to `COc1ccc(CC(=O)c2ccc(O)cc2O)cc1OC`, for which the inhibition is 5.45% (active).
Regarding `O=C(CCNC(=O)c1ccccc1)NN=Cc1ccc(Br)o1`, the inhibition was 0.9%.
On to `Cc1ccc(OCCCC(=O)Nc2ccc(N3CCOCC3)cc2)cc1`, for which the inhibition is -1.28%.
Turning to `Cc1cc(Br)cn2c(Cc3ccccc3C(F)(F)F)c(-c3ccc(C#N)cc3)nc12`, the inhibition is -0.24%.
Next, `Cc1ccc(S(=O)(=O)Oc2ccc(/C=N/NC(=O)c3c(Cl)cnn3C)cc2)cc1`: 0.98%; `CCOC(=O)C/C(C)=N\Nc1ccc([N+](=O)[O-])cc1[N+](=O)[O-]`: 12.8% (active); `CCCCCCc1cc2cc(-c3nnc(-c4cccc(OC)c4)o3)c(=O)oc2cc1O`: -0.59%.
As for `CCOc1cc(/C=C2\SC(N3CCCC(C)C3)=NC2=O)ccc1O` (stereo not given), the inhibition is 3.02%.
For the compound `CCOC(=O)C1=CCC2C(=O)N(Cc3ccccc3)C(=O)C12` (stereo not given), the inhibition is -0.57%.
With `CCCN1C(=O)c2[nH]nc(-c3ccccc3)c2C1c1ccccc1` (stereo not given) the figure was 0.64%; with `CC(=O)C1=C(O)C(=O)N(c2cccnc2)C1c1ccc([N+](=O)[O-])cc1` (stereo not given), 3.72%; with `COC(=O)Cn1cnc2scc(-c3ccc(C)c(C)c3)c2c1=O`, 4.6% (active).
With `Cc1ccc(C)c2[nH]c(=O)c(CN(Cc3cccnc3)C(=S)NCc3ccco3)cc12`, the inhibition was 0.59%.
For the compound `COc1ccc(/C=N/Nc2ncnc3sc4c(c23)CCCC4)cc1O`, the inhibition is 4.5%.
Next, `CC(C)OCCCNC(=S)N1CCC(C(=O)c2ccc3c(c2)OCCO3)CC1`: -0.4%.
As to `Clc1cc(-c2ccc(/C=N/n3cnnc3)o2)ccc1Br`, the inhibition is 0.91%.
For the compound `CCCCCCCCN1C(=O)[C@@H](CC(=O)NCc2ccccc2)C[C@@]2(C(=O)OC)C1=C[C@H](C(C)(C)C)O[C@@H]2C`, the inhibition was 0.32%.
On to `Cc1ccc(S(=O)(=O)Nc2nc(C)cc(-n3nc(C)cc3C)n2)cc1`, for which the inhibition is -0.42%.
In the case of `CCCCNc1cccc2c1S(=O)(=O)N[C@@H](C)CO2`, the inhibition is 0.33%.
Next, `COC(=O)[C@]12C[C@H](CC(=O)NCCc3ccccc3OC)C(=O)N(Cc3ccccc3)C1=C[C@H](C(C)C)O[C@@H]2C1CC1`: 0.87%; `CSc1nnc(SCc2nc3sc(C(=O)O)c(C)c3c(=O)[nH]2)s1`: 0%.
As to `COC(=O)C1=C(C)N(Cc2ccccc2C(F)(F)F)C(=NCC2CC2)NC1c1cccc(Cl)c1` (stereo not given), the inhibition was -2.13%.
Consider `O=C(Cc1ccccc1)N/N=C/c1ccc(Cl)cc1Cl`, for which the inhibition was 0.83%.
As for `Cc1cccc(-n2c(O)c(C=Nc3ccccc3N)c(=O)[nH]c2=O)c1`, the inhibition is 5.11% (active).
With `O=C1N/C(=N\N=C\c2ccco2)SC1Cc1ccc(F)cc1` (stereo not given), the inhibition is 2.66%.
Consider `CC(=NNC(N)=O)c1ccc(Cl)c(-n2cccc2)c1`, for which the inhibition was -0.35%.
Regarding `O=C1CN(C(=O)COc2c(Cl)cccc2Cl)c2ccccc2N1`, the inhibition was -0.91%.
Consider `O=C(NCc1ccccc1)[C@@H]1CCCN1C(=O)[C@H]1CCCN1C(=O)c1cccc(Cl)c1`, for which the inhibition was -0.24%.
`Cc1c(-c2ccccc2)cn2c1-c1ccc(C)n1CC2`: the inhibition is 2.59%.
With `Cc1cc(NCCc2c[nH]c3ccccc23)ccc1Oc1cccnc1`, the inhibition is -0.9%.
Take `Cc1c(C(=O)OCC(=O)N2CCCC2=O)oc2ccccc12`: the inhibition is -1.01%.
For `CC1(C(=O)N/N=C/c2cc3c(cc2Br)OCO3)CC1(Br)Br` (stereo not given), the inhibition is 2.89%.
Next, `N#Cc1c(N)nc2c3c(sc(=N)c2c1N)NC(=O)CC3c1ccccc1Cl` (stereo not given): 6.25% (active); `Cc1ccc(N2C(=O)C3C4C=CC(CC4)C3C2=O)cc1Br` (stereo not given): -0.75%; `CCCCOC(=O)CCCc1ccc([N+](=O)[O-])cc1[N+](=O)[O-]`: 4.36%.
On to `CCOc1cc(/C=N/NC(=O)c2ccc(CSc3nncn3C)cc2)ccc1OCC(=O)N1CCOCC1`, for which the inhibition was 4.92% (active).
Next, `COc1ccccc1CNS(=O)(=O)c1cc2c3c(c1)CCC(=O)N3CCC2`: 0.88%.
Consider `COc1ccc(S(=O)(=O)N2CCOCC2)cc1NC(=O)CSc1nnc(NC2CC2)s1`, for which the inhibition was 1.12%.
In the case of `CC(N=Cc1nc(-c2ccccc2)oc1O)c1ccccc1` (stereo not given), the inhibition is 5.77% (active).
With `Cn1c(=NC(=O)c2cnccn2)sc2ccccc21`, the inhibition was 6.75% (active).
Consider `Cc1cc2c(nc1C)CCCN2C`, for which the inhibition is 0.48%.
Regarding `Oc1c(C(c2ccco2)N2CCC3(CC2)OCCO3)sc2ncnn12` (stereo not given), the inhibition was 1.08%.
